High-throughput results as filed in PubChem.
An excerpt weighted towards active compounds, which were near 3.1% of everything screened.
uPA surface inh: inhibitors of cell surface uPA generation. cell surface uPA generation assay, qHTS. Potency, µM (doses to about 38.3 µM), without a hit: at the top dose activity change, negative = inhibition, usual class: inhibitors. 330,000 tested, 0.31% active. AID 540303; active means well fitted inhibition curve with a large enough effect; inconclusive means small, poorly fitted or top-dose-only effect; inactive means no such curve, though single readings can be large or run the other way; tested in mouse RAW 264.7 cells; further: potency means the concentration at half of the fitted maximal effect; on the % scale 0 is the no-effect control and ±100 the full control effect; nearly all actives have a fitted effect of over 55% in size
D3 ag: D3 dopamine receptor (human) agonism; D3R DiscoveRx beta-arrestin cells, luminescence, 90 min; 410,000 tested, 0.58% active; P35462; max activation, %; in the data active means max activation above about 30%; further: 0% is about no effect
Target sequence (P35462 whole entry, looked up): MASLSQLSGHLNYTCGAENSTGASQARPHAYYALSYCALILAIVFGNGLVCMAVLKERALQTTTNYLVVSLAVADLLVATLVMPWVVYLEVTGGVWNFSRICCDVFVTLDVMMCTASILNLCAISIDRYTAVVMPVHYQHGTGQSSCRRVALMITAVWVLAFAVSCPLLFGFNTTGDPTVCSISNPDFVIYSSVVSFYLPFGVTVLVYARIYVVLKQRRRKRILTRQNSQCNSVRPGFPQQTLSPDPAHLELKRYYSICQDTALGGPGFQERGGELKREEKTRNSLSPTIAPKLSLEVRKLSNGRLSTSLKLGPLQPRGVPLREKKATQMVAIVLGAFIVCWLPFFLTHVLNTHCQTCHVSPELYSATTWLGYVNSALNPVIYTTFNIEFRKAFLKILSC
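Agonist-mode cell screen: cells plated at 1500/well and incubated overnight at 37 °C, then exposed to library compounds for 90 min at 37 °C. Detection reagent was added for 30–60 min at room temperature, and luminescence was read.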
DRD3 antagonist: blocks the human D3 dopamine receptor; D3R cells, DiscoveRx beta-arrestin luminescence, antagonist mode; stronger effect = lower value; max response, negative = inhibition, %; 360,000 tested, 2.5% active; in the data active means max response below about -50%; inconclusive means no clear call, values can overlap the other calls; further: on the % scale 0 is the no-effect control and ±100 the full control effect
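Cells expressing the human receptor were seeded at 1500 cells/well, incubated overnight at 37 degrees C in 5% CO2, then exposed to library compounds with dopamine controls for 90 minutes at 37 degrees C before luminescent detection.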
RGS4 inh: inhibitors of human regulator of G protein signaling 4. P49798. Transcreener GDP fluorescence polarization, RGS4-accelerated GTP hydrolysis. Potency, µM (series often up to 114 µM), without a hit: at the top dose activity change, negative = inhibition, actives largely listed as inhibitors. 390,000 tested, 0.039% active. AID 504845; active means well fitted inhibition curve with a large enough effect; inconclusive means small, poorly fitted or top-dose-only effect; inactive means no such curve, though single readings can be large or run the other way; further: potency means the concentration at half of the fitted maximal effect; on the % scale 0 is the no-effect control and ±100 the full control effect; nearly all actives have a fitted effect of over 75% in size
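MLSMR compounds (23 nl, pin-transferred) preincubated 10 min at room temperature with a 500nM (2x) first reagent, then RGS4 at 900nM (2x) plus Transcreener GDP mix added; fluorescence polarization (620/688 nm) read before and after 90 min at 30 °C.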
* marks the source's active call; other numbers are inactive results; ? = inconclusive; . = no result shown; ! = not confirmed by another sample.

SMILES	uPA surface inh	D3 ag	DRD3 antagonist	RGS4 inh
Cc1cc(C)c(S(=O)(=O)/N=C2/C=C(Sc3ncn[nH]3)C(=O)c3ccccc32)cc1C	-8%	-9	-69*	-121%
CCCNC(=O)C1CC(c2ccc(C(F)(F)F)cc2)=NO1 (configuration not stated)	-6%	38*	-14	-3%
COc1cc(C2c3cc4c(cc3OC(C)(N3CCCC3)C2C)OCO4)cc(OC)c1OC (configuration not stated)	-9%	-14	-21	-36%
CCN1CCN(C(=O)c2ccc3c(=O)n(CCC4=CCCCC4)c(=O)[nH]c3c2)CC1	-4%	-12	-54*	35%
CSc1nnc(C2CCCN2)n1C (configuration not stated)	0%	-4	-54*	-7%
CCc1ccc(Nc2n[n+](-c3ccccc3)c(-c3cc(OC)c(OC)cc3Br)s2)cc1	-11%	-9	-51*	-30%
CC(C)c1nc2ccc(C(=O)NCc3ccc(N(C)C)cc3)cc2o1	.	2	.	-4%
CC(=O)c1ccccc1NS(=O)(=O)c1cc2c(cc1C)NC(=O)CO2	.	3	.	3%
CCc1ccc(OCC(=O)NCC(c2ccc(OC)cc2)N2CCOCC2)cc1 (configuration not stated)	.	-39	.	5%
Cc1cccc(-n2ccnc2SCC(=O)Nc2ccccc2C(F)(F)F)c1	.	-6	.	6%
CCC(C(=O)OCCOCCN(CC)CC)c1ccccc1 (configuration not stated)	-4%	-10	-1	16%
CC(C)(C)[C@H]1C=C(C(=O)N2CCOCC2)O[C@@H](OCc2ccc(CO)cc2)C1	-8%	-35	-52*	11%
CCC(C)NCCCOc1cc(Cl)ccc1Cl (configuration not stated)	2%	-6	-77*	0%
CCOc1ccc(NC(=O)Cn2cc(C(=O)c3ccc(C)c(C)c3)c(=O)c3cc4c(cc32)OCCO4)cc1	.	-15	.	-5%
COc1c(C=O)cc2c3c1CCCN3CCC2	2%	-4	2	2%
O=C(/C=C/c1ccc(Cl)cc1)NC(=S)Nc1ccc(CN2CCOCC2)cc1	-15%	-11	-65*	-15%
COC/C=C/C1=CC(=O)C[C@H](c2ccc3c(c2)OCO3)C1	?	2	5	-8%
CC(Oc1ccc(Cl)cc1Cl)C(=O)Nc1cccnc1 (configuration not stated)	0%	-3	-53*	-3%
N=C1S/C(=C\c2ccco2)C(=O)N1c1nccs1	7.9µM*	-1	-5	-14%
COc1ccc(CCC(=O)NC2CC(=O)N(c3ccccc3)C2)cc1 (configuration not stated)	.	-6	.	-13%
CN(Cc1ccc(Cl)cc1)C(=O)CCl	7.9µM*	-14	-17	-17%
O=[N+]([O-])c1cnc(Sc2ccncn2)s1	2.8µM*	-27	-125*	?
CCCN[C@H]1CCc2nc(N)sc2C1	6%	88*	5	-16%
CCc1nnc(NS(=O)(=O)c2ccc(NC(=S)NC(=O)/C=C/c3ccc(OC)cc3)cc2)s1	-10%	-31	-73*	?
Cc1cc(C)cc(NC(=O)Nc2ccccc2OCc2cc(=O)n3ccccc3n2)c1	.	2	.	16%
SMILES	uPA surface inh	D3 ag	DRD3 antagonist	RGS4 inh
CC(=O)C1=C(O)C(=O)N(c2ccc(S(N)(=O)=O)cc2)C1c1ccc([N+](=O)[O-])cc1 (configuration not stated)	2%	-12	-81*	-9%
Cc1cccc(CS(=O)(=O)c2nnc([C@H](Cc3ccccc3)NC(=O)OC(C)(C)C)o2)c1	.	-30	-77*	?
O=C(NC1CCN(Cc2ccc(Cl)cc2)CC1)c1cn(-c2ccccc2)nc1-c1cccnc1	?	-22	-62*	18%
CCCCCCCCCCOCC(O)CN (configuration not stated)	.	-7	.	.
Cc1ccc(S(=O)(=O)Oc2ccc(C3C4=C(CCCC4=O)OC4=C3C(=O)CCC4)cc2)cc1	3%	-5	19	22%
Clc1ccc(OCCN2CCCCC2)c(Cl)c1	-1%	-32	-176*	1%
CCc1cc(C(=O)NNC(=S)NCC2CCCO2)cs1 (configuration not stated)	.	-2	-53*	-12%
